This excerpt belongs to a sample that is enriched for hits.
Dicer processing = blocks human Dicer maturation of pre-miR-21. Q9UPY3. cat-ELCCA pre-miR-21 Dicer processing, chemiluminescence; stronger effect = higher value. z-score at 25 µM. 6% of 47,000 active. AID 1347074; in the data active means z-score above about 3, passing the limit was not always enough;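 further: higher signal means more uncleaved substrate so more Dicer inhibition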
Target sequence (Q9UPY3 whole entry, looked up): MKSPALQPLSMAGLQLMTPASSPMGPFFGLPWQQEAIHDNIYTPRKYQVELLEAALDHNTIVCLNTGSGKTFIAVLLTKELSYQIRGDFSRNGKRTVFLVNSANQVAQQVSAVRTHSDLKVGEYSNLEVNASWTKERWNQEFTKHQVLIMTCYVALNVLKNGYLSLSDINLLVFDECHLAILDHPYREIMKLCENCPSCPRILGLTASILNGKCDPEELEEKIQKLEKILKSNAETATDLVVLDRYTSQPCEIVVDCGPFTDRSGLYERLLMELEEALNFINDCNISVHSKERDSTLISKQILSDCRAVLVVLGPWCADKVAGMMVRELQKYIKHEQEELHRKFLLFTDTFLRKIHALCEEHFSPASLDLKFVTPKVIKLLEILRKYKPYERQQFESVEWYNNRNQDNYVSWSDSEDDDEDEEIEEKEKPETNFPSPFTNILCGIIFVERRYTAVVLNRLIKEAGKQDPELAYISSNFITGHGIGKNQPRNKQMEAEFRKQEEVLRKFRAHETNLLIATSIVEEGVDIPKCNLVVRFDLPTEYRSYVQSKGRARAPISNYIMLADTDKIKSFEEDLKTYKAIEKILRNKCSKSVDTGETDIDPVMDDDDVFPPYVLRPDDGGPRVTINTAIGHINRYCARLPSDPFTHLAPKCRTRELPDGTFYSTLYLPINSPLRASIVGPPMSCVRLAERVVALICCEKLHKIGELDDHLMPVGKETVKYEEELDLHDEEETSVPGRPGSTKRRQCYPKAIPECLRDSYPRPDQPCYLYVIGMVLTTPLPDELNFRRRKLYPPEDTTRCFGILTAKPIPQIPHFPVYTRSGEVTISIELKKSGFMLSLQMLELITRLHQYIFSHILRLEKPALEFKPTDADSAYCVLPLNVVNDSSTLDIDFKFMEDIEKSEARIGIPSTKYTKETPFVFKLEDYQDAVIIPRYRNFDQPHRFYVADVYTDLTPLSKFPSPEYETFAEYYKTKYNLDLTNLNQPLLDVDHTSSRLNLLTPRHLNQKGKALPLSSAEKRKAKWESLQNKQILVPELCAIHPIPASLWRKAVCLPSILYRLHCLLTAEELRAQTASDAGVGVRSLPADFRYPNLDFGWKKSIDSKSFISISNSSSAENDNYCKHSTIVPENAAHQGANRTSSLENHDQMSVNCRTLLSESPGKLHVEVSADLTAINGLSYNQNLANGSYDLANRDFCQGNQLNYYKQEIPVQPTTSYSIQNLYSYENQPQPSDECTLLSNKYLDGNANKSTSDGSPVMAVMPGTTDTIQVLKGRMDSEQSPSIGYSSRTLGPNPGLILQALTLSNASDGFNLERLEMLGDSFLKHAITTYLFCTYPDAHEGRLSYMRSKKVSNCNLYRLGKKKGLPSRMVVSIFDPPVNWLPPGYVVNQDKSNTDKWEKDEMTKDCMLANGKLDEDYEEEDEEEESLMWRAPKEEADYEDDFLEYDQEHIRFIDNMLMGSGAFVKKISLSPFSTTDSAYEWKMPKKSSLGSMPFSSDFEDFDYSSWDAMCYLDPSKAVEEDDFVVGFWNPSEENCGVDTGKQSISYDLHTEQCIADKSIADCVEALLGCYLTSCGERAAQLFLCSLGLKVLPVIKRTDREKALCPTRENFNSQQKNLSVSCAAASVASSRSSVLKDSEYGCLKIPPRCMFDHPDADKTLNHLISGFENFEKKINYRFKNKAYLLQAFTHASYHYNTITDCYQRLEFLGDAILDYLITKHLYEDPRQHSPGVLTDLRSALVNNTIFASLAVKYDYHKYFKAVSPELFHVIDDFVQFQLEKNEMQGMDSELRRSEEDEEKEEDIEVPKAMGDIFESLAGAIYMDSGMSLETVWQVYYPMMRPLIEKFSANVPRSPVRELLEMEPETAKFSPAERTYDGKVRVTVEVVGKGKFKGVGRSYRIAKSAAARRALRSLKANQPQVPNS
Numbers stand for hits; n = inactive.

SMILES	Dicer processing
Clc1ccc(Sc2nc3ccc(Cl)cc3s2)cc1	n
CC1=Nc2ccccc2-c2nnc(SCc3ccccc3)nc2O1	n
O=C(NNC(=O)c1ccc(C(F)(F)F)cc1)NC(=O)c1ccccc1Cl	n
O=C(NCc1ccc2c(c1)OCO2)c1cnn2c(C(F)F)cc(-c3ccccc3)nc12	n
Cc1nn(-c2ccccc2)cc1/C=N/Nc1nc2ccccc2s1	n
COC(=O)Cc1ccc(N2C(=O)c3cccnc3C2=O)cc1	n
Cc1ccc(O)c(C2=NN3C(C2)c2cc(Br)ccc2OC3c2ccncc2)c1 (centres undefined)	n
CC1CC(N(C(=O)c2ccco2)c2ccccc2)c2ccccc2N1C(=O)c1ccco1 (centres undefined)	n
CCOC(=O)/C(=N\Nc1cccc(C)c1)c1csc(N)n1	4
O=C(Oc1ccc2c(c1)oc(=O)c1ccccc12)c1ccccc1	n
Cc1cccc(C)c1OCCCc1c(C)n[nH]c1C	n
Cc1nc2ccc(N3NOC=C3O)cc2s1	n
COc1ccc(C2Nc3ccc(C)cc3-c3cc(C)nn32)cc1O (centres undefined)	n
O=C(O)Cc1nc2ccc(Cl)cc2[nH]1	n
Cn1c(NCCCO)nc2c1c(=O)n(Cc1ccc(Cl)cc1)c(=O)n2C	n
COc1ccc(S(=O)(=O)N2CCN(Cc3ccc4c(c3)OCO4)CC2)cc1	n
CC(C)Sc1n[nH]c(=O)n1-c1ccc2c(c1)OCCO2	n
CC1=C2CCC(C)CC23C2C(=O)N(Cc4ccc(Cl)cc4)C(=O)C2C1C1C(=O)N(Cc2ccc(Cl)cc2)C(=O)C13 (centres undefined)	n
Cc1oc(C(C)(C)C)cc1C(=O)C(C#N)=C1SCCS1	n
COc1ccc(C2Oc3c(OC)cccc3C3CC(c4ccccc4O)=NN32)cc1OC (centres undefined)	n
CC(=O)N1N=C(c2ccncc2)OC1c1cn(-c2ccccc2)nc1-c1ccc([N+](=O)[O-])cc1 (centres undefined)	n
Cc1c(CCC(C)C)c(-n2ccnc2)n2c(nc3ccccc32)c1C#N	3.5
CCOC(=O)c1[nH]c(C)c(CC)c1C	4.26
COc1ccc2[nH]c3c(c2c1)CCNC3c1cccc(O)c1 (centres undefined)	n
O=C(O)c1ccc2nsnc2c1	n
SMILES	Dicer processing
CC12CN3CC(C)(CN(C1)C3c1ccc(O)c(O)c1)C2 (centres undefined)	3.1
O=C1CC(c2ccccc2)Oc2ccccc21 (centres undefined)	n
COc1ccc(OCC(O)Cn2c[n+](C)c3cc(C)c(C)cc32)cc1 (centres undefined)	n
CCOC(=O)NC(C)C1CC2CCC1C2 (centres undefined)	n
CCCCN1C(=O)C2(/C(=C(/O)c3ccc(C)c(F)c3)C(=O)C(=O)N2CCN(C)C)c2ccccc21 (centres undefined)	n
CCN(CC)CCCNC(=O)/C=C/C(=O)O	n
CCOC(=O)CCc1c(CC(=O)OCC)c[nH]c1/C=N/O	16
CCN(CC)c1ncnc2c1[nH]c1ccccc12	n
Cc1ccccc1C(Nc1ccccn1)c1ccc2cccnc2c1O (centres undefined)	5.68
O=c1c([N+](=O)[O-])c(O)c2cccc3c2n1CCC3	n
COc1ccc(-c2noc(CSc3nc4ccccc4[nH]3)n2)cc1OC	3.2
O=C(CCN1CCC(c2cccs2)=N1)c1cccs1	n
O=C(O)CN1C(c2ccccc2O)Nc2ccc(Br)cc2C1c1ccccc1 (centres undefined)	3.1
CCOc1cc(C2C(C(=O)OC3CCCCC3)=C(C)NC3=C2C(=O)CC(C)(C)C3)ccc1OC(C)=O (centres undefined)	5.4
COc1nc2c(c(-c3ccc4ccccc4c3)c1C#N)CCc1ccccc1-2	n
CCOC(=O)c1cnn(-c2ccccc2)c1NC(=O)CSc1nc2ccccc2s1	n
O=C(CC1(O)C(=O)Nc2ccc(Cl)cc21)c1ccc(Cl)cc1 (centres undefined)	n
CC(C)c1nnc(NC(=O)CSc2nccn2C)s1	n
Cn1c2c(c3ccccc31)/C(=N/OC(=O)c1ccc(C(C)(C)C)cc1)CCC2	n
O=C1CSC(c2ccccc2)N1c1ccc(O)cc1 (centres undefined)	n
O=C(Cn1cc(C(=O)C2CCCCC2)c2ccccc21)NCCc1c[nH]c2ccccc12	n
Cc1ccnc(NC(c2ccccc2C)c2ccc3cccnc3c2O)c1 (centres undefined)	n
O=C(Nc1ccc(OCc2ccccc2)cc1)Oc1ccccc1N1CCCCC1	4.8
CN(C)c1ccc(C2CC(=O)C=C(NC3Cc4ccccc4C3)C2)cc1 (centres undefined)	4.6
Cc1cc(C)c(S(=O)(=O)N(C(=O)c2cccnc2)c2ccc3oc(=O)sc3c2)cc1C	10.9
SMILES	Dicer processing
Cc1cc2n(n1)C(c1ccc(C(=O)O)cc1)Nc1c(C)cccc1-2 (centres undefined)	n
C=CCN1C(=O)C(O)(CC(=O)c2ccc3c(c2)CCCC3)c2ccccc21 (centres undefined)	n
CC1=C(OS(=O)(=O)c2cc(Cl)sc2Cl)C(=O)CC1	n
Cn1nc(-c2ccccc2)cc1NC(=O)Nc1ccc(OC(F)(F)F)cc1	n
CC1CC(C)(C)N(C(=O)NC2CCCCC2)c2ccccc21 (centres undefined)	n
FC(F)(F)c1ccc(N2CCCN(C(=S)Nc3ccccc3N3CCOCC3)CC2)nc1	n
CC(C)C(NC(=O)CN1C(=O)c2cccc3cccc1c23)C(C)C	n
COc1ccc(OC)c(C(=O)c2coc3ccc(O)c(CN(C)C)c23)c1	n
Nc1cccc(C(=O)CC2(O)C(=O)Nc3ccc(Br)cc32)c1 (centres undefined)	n
CN1C(=O)C(O)(CC(=O)c2ccc(C(C)(C)C)cc2)c2ccccc21 (centres undefined)	n
COc1ccc(OC)c(N2C(=O)c3cccc4cccc(c34)C2=O)c1	5.7
Cc1ccc(-c2csc3ncnc(N4CCC(O)CC4)c23)cc1	n
Cc1c(Cc2ccccc2Cl)c(NCCCn2ccnc2)n2c(nc3ccccc32)c1C#N	n
CC1(C)CC(=O)c2sc(NC(=O)CN3CCOCC3)nc2C1	n
NC(=O)c1ccc(C(F)(F)F)[nH]c1=O	n
C=CCOC(=O)Oc1ccc2c(=O)c(Oc3cc(C)cc(C)c3)coc2c1	3.01
Clc1ccccc1CNc1nc2ccccc2n1CCN1CCCCC1	n
CCCCCC(=O)Nc1ncc2c(n1)CC(c1cccs1)CC2=O (centres undefined)	n
Cc1ccc(Nc2cc(C)nc3ccc(C)cc23)cc1	n
O=C1CNC(=S)N1Cc1ccc(Cl)cc1	n
CCOC(=O)CSc1nc(C2CC2)cc(-c2ccccc2)c1C#N	3.72
CN(C)CC1CCc2c(c3ccccc3n2C)C1=O (centres undefined)	n
CCN(CC)c1c([N+](=O)[O-])c(=O)sc2ccccc12	n
COc1ccc2cc(C(=O)O)sc(=O)c2c1OC	n
COC(=O)c1csc2c(C(F)(F)F)cc(N3CCNCC3)nc12	n
SMILES	Dicer processing
Clc1ccc(C2=NN3C(C2)c2ccccc2OC3c2cccnc2)cc1 (centres undefined)	6
CCN(CC)C(=O)Nc1ccc(OC)cc1	n
CN1CCN(c2c(F)cc3c(=O)c(C(=O)O)cn4c3c2SCC4)CC1	n
CC(C)(C)c1cc(C(C)(C)C)n(-c2ccc(C(=O)O)cc2)n1	n
CCOC(=O)c1ccc(Oc2nc(NC)nc(SC)n2)cc1	5.61
COc1cc(C2Nc3ccccc3-c3nnc(SC)nc3O2)ccc1O (centres undefined)	n
O=C(Oc1ccc2c(=O)ccoc2c1)c1ccc(Cl)cc1Cl	n
COC(=O)C1=NOC2C(=O)N(c3ccc(C)cc3)C(=O)C12 (centres undefined)	3.6
CCOC(=O)c1c[nH]c2ccc(C(F)(F)F)cc2c1=O	n
O=C(Oc1ccc2ccccc2c1I)c1ccc(Cl)cc1	n
CN1CCCC1CCOC(C)(c1ccccc1)c1ccc(Cl)cc1 (centres undefined)	n
CN1C(=O)C(O)(CC(=O)c2ccc(C3CCCCC3)cc2)c2ccccc21 (centres undefined)	n
Cn1c2c(c(=O)n(C)c1=O)C(c1cccc(OC(=O)c3ccccc3)c1)C1=C(N2)c2ccccc2C1=O (centres undefined)	n
Clc1ccc2c(c1)N=C(N1CCNCC1)c1ccccc1N2	4.03
COC(=O)c1ccc2c(c1)nnn2C(C)C	n

From PubChem
